Source: PubChem BioAssay (The Scripps Research Institute Molecular Screening Center)
EBNA-1 inhibitor = blocks EBNA-1 binding to DNA; EBNA-1 DNA binding, fluorescence polarization; inhibition, % at 14.8 µM; actives 0.34% (n = 300,000); in the data active = inhibition above about 28%
bovine MsrA act = activates bovine MsrA enzyme; purified bovine MsrA, absorbance read-out; activation, % at 10.6 µM; actives 0.3% (n = 360,000); in the data active = activation above about 7.5%
PP5 primary = inhibitors of human protein phosphatase 5 (PP5); P53041; purified PP5c, OMFP substrate fluorescence; inhibition, % at 6.7 µM; actives 0.18% (n = 320,000); AID 1987;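 active = inhibition above the campaign's mean inhibition across all tested compounds plus 3 SD, cut at about 9.5% in these data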
Target sequence (P53041 whole entry, looked up): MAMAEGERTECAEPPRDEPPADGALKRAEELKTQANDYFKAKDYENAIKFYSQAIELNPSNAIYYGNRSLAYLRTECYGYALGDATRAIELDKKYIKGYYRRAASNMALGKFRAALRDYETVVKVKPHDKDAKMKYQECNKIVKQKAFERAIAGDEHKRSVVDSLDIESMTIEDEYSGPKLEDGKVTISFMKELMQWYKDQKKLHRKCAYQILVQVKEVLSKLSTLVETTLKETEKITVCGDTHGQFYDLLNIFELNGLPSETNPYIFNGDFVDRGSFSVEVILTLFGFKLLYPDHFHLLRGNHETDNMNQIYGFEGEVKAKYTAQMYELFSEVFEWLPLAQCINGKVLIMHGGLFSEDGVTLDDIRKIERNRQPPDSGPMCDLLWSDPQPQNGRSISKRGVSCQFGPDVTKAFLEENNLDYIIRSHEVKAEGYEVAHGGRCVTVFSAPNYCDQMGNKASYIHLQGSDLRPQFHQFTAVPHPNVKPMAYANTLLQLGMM
ZTA DNA inh = ZTA (EBV) inhibition in EBNA-1 counter-screen | AID 2234 | ZTA-DNA binding, fluorescence polarization | P03206 | actives 0.15% (n = 320,000) | inhibition, % at 11 µM; in the data active = inhibition above about 33%
Target sequence (P03206 whole entry, looked up): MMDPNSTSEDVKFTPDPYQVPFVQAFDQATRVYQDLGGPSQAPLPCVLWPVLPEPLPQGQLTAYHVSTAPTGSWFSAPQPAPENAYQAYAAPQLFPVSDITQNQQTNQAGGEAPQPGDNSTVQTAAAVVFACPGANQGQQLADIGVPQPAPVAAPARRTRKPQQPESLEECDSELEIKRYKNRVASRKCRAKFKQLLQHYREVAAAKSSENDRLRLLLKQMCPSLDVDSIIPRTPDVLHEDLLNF
MsrA inhibitor = inhibitors of bovine MsrA. inhibition, % at 15.5 µM. purified bovine MsrA, absorbance read-out. actives 0.75% (n = 360,000). AID 651718; in the data active = inhibition above about 4.5%
PP1 counter = PP1-alpha (human) inhibition in PP5 counter-screen. P62136. purified PP1alpha, OMFP fluorescence. inhibition, % at 6.7 µM. actives 0.9% (n = 320,000). AID 2235;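 active = inhibition above the mean inhibition of all tested compounds plus 3 SD, computed separately for each screening campaign, cut at about 15% in these data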
Large screens that a line does not name were inactive; ! = repeats disagree. An excerpt weighted towards active compounds, which were near 2.3% of everything screened.

CCOc1ccccc1NC(=O)c1nc(-c2ccccc2)oc1C	none
COc1ccc(NC(=O)CCC(=O)c2ccc(-c3ccccc3)cc2)cc1	PP1 counter 15.7
CCCc1ccc(S(=O)(=O)N2CCN(C(=O)CN3C(=O)NC(C)(C4CC4)C3=O)CC2)cc1 (stereo unspecified)	none (no result: EBNA-1 inhibitor, PP5 primary, ZTA DNA inh, PP1 counter)
COc1ccc(OC)c(CN2C(=O)CN(S(C)(=O)=O)CC2(C)C(=O)NC(C)C)c1 (stereo unspecified)	none (no result: EBNA-1 inhibitor, bovine MsrA act, PP5 primary, ZTA DNA inh, PP1 counter)
CC(=O)C1=C(O)C(=O)N(c2ccc(Br)cc2)C1c1cccc(F)c1 (stereo unspecified)	PP1 counter 15.7
COc1cc(C(=O)Nc2cc3c4c(c2)CC(=O)N4CCC3)cc(OC)c1OC	none
Cc1ccc(NC(=O)c2ccc(=O)[nH]n2)cc1S(=O)(=O)Nc1ccccc1Cl	none (no result: EBNA-1 inhibitor)
CCN(C(=O)COC(=O)/C(C#N)=C/c1ccc(OC)cc1)C1CCS(=O)(=O)C1 (stereo unspecified)	none
c1ccc(Oc2nc(-c3ccccn3)nc3ccccc23)cc1	PP1 counter 15.9
NC(=O)c1cc[n+](CC2=C(C(=O)O)N3C(=O)[C@@H](NC(=O)C(c4ccccc4)S(=O)(=O)[O-])[C@H]3SC2)cc1 (stereo partly specified)	ZTA DNA inh 35.0 (no result: MsrA inhibitor)
CN1C(=O)Cc2cc(S(=O)(=O)N3CCN(c4cccc(Cl)c4)CC3)ccc21	none
Cc1ccc2nc(-c3ccc(NC(=O)COCC(=O)O)cc3)sc2c1	MsrA inhibitor 4.5
Cc1onc(-c2ccccc2Cl)c1C(=O)NC(=S)NCC(=O)c1ccccc1	none
COc1cc(NC(C)CCCN)c2ncccc2c1 (stereo unspecified)	PP1 counter 16.2
O=C(NC(NC(=S)Nc1ccc(Cl)cc1Cl)C(Cl)(Cl)Cl)c1cccc([N+](=O)[O-])c1 (stereo unspecified)	PP1 counter 15.4
O=C(CCN1C(=O)/C(=C/c2ccccc2Cl)SC1=S)Nc1cccnc1	PP1 counter 15.2
CC(=O)Nc1ccc2c(c1)C(C)(C)C(C)N2C (stereo unspecified)	EBNA-1 inhibitor 45.5, ZTA DNA inh 60.4 (no result: bovine MsrA act)
CN1CCCCCC1C(=O)N1CCC(N2CCC(C(=O)N3CCOCC3)CC2)CC1 (stereo unspecified)	none
Cn1c(=O)c2nc(NCc3ccccc3)cnc2n(C)c1=O	none
Clc1cccc(Cl)c1NC1=NCCN1	none (no result: bovine MsrA act, MsrA inhibitor)
O=[N+]([O-])c1ccc(N=Nc2ncc[nH]2)cc1	none (no result: EBNA-1 inhibitor, PP5 primary, ZTA DNA inh, PP1 counter)
Cc1ccc(C)c(S(=O)(=O)Nc2ccc3cn[nH]c3c2)c1	none (no result: EBNA-1 inhibitor)
CC(C)(C)c1ccc(OCCC(=O)Nc2cccc(S(=O)(=O)N3CCCCC3)c2)cc1	PP1 counter 16.2
CC(=O)Nc1cc2c(cc1[N+](=O)[O-])OCCO2	MsrA inhibitor 4.6
COc1ccc2nc(-n3c(O)c(C4=c5ccccc5=NC4=O)[nH]c3=S)sc2c1	PP1 counter 15.3
COc1cccc2c1OCC(CN1CCN(Cc3ccccc3F)C(CCO)C1)=C2 (stereo unspecified)	EBNA-1 inhibitor active, ZTA DNA inh 129.9
O=C(NCCc1ccc(Cl)cc1)c1cc(S(=O)(=O)N2CCCCC2)c[nH]1	none (no result: MsrA inhibitor)
CCOc1ccc(C(=O)N[C@H](C(=O)Nc2cccc(S(=O)(=O)N3CCCCC3)c2)C(C)C)cc1	EBNA-1 inhibitor 41.9
COc1ccc(C(=O)c2[nH]c(N)c(C(=O)c3c[nH]c4ccccc34)c2-c2ccc(OC)cc2)cc1	none (no result: EBNA-1 inhibitor, bovine MsrA act, PP5 primary, ZTA DNA inh, PP1 counter)
CCOC(=O)C1=CCN(S(=O)(=O)c2ccc(C)cc2)C1c1cccs1 (stereo unspecified)	none (no result: EBNA-1 inhibitor, PP5 primary, ZTA DNA inh, PP1 counter)
O=C(CCCN1C(=O)/C(=C/c2ccccc2Cl)SC1=S)Nc1ccccn1	none
Cc1ccccc1NC(=S)N(Cc1cccnc1)Cc1ccccc1Cl	none
O=C(c1ccc(OCCN2CCCCC2)cc1)c1c(-c2ccc(O)cc2)sc2cc(O)ccc12	PP1 counter 16.3!
Cc1oc2cc(OC(C)C(=O)O)ccc2c(=O)c1Oc1ccccc1 (stereo unspecified)	none
CC(Oc1ccc(Cl)cc1Cl)C(=O)NC1=NN(c2ccccc2)C(=O)C1 (stereo unspecified)	PP1 counter 16.6
COc1cc(C(=O)O[C@H]2CC(C)=CC[C@@]3(C)CC[C@@](O)(C(C)C)[C@H]23)ccc1O	none
O=C(CCCN1C(=O)/C(=C/c2ccccc2Cl)SC1=S)Nc1cccnc1	PP1 counter 16.9
CCC(Oc1ccc(C)c(C)c1)C(=O)N1CCCN(C)CC1 (stereo unspecified)	none
Cn1c(=O)c2c(ncn2CC(=O)Nc2nc(-c3ccccc3Cl)cs2)n(C)c1=O	EBNA-1 inhibitor 27.5
CCN(CC(=O)Nc1ccc([N+](=O)[O-])cc1OC)c1ccccc1	MsrA inhibitor 4.8
COc1ccccc1OCCCOc1cccc(/C=C2\SC(=O)NC2=O)c1	PP1 counter 15.9
CCOC(=O)N1CCN(c2ccncc2S(=O)(=O)N2CCCCC2)CC1	none
CC(C)CC1C(=O)N(Cc2cn(CCC3OCCO3)nn2)CCS(=O)(=O)N1Cc1ccc(-c2cccc(N(C)C)c2)cc1 (stereo unspecified)	none (no result: EBNA-1 inhibitor, PP5 primary, ZTA DNA inh, PP1 counter)
COc1cc(C=NNC(=O)c2ccccc2-n2cccc2)ccc1O	none (no result: EBNA-1 inhibitor, PP5 primary, ZTA DNA inh, PP1 counter)
CC(O)C(NS(=O)(=O)c1ccc2ccccc2c1)C(=O)OCC(=O)Nc1ccccc1OC(F)F (stereo unspecified)	none (no result: EBNA-1 inhibitor, PP5 primary, ZTA DNA inh, PP1 counter)
O=C(c1cc2sccc2n1Cc1ccccc1)N1CCN(c2nc3ccccc3s2)CC1	PP1 counter 15.3
O=C(CCC(=O)N1CCSc2ccccc21)NCCc1ccccc1	none
CCCCC(=O)Nc1ccnc(-c2cccnc2)n1	none
Cc1ccc(C)n1-c1cccc(C(=O)O)c1	ZTA DNA inh 77.5 (no result: bovine MsrA act, MsrA inhibitor)
O=C1C[C@@H]2CCN3C(=O)CCC[C@@H]([C@H]23)[C@H]1Cc1ccccc1	none (no result: EBNA-1 inhibitor, PP5 primary, ZTA DNA inh, PP1 counter)
CCc1ccc2[nH]c(=O)c(CN(Cc3ccc(F)cc3)C(c3nnnn3CCN3CCOCC3)C(C)C)cc2c1 (stereo unspecified)	bovine MsrA act 8.6 (no result: MsrA inhibitor)
Cc1c(/C(O)=C2\C(=O)C(=O)N(CCN(C)C)C2c2cccs2)cnn1-c1ccccc1 (stereo unspecified)	MsrA inhibitor 4.6
COc1cccc(/C=N/NC(=O)c2cc(-c3cccn3C)n[nH]2)c1O	PP1 counter 16.4
CCOC(=O)C(C)Sc1nc(=O)n2ccccc2n1 (stereo unspecified)	none
COc1ccc2c(c1)C(C)=CC(C)(C)N2S(=O)(=O)c1ccc(NC(C)=O)cc1	none
Cc1ccc2nnnc(-c3ccccc3)c2c1	EBNA-1 inhibitor 38.3, ZTA DNA inh 35.4
CC(C)OC(=O)CSc1nc(Cc2cccs2)nc2ccccc12	none
COc1cccc(C(=O)Nc2cccc(-c3ccc4nncn4n3)c2)c1OC	none
